Screens as filed in PubChem BioAssay.
BoNT F protease – BoNT F light chain protease inhibition. Multiplex microsphere protease cleavage assay, flow cytometry. inhibition, % at 10 µM. 360,000 tested, 0.22% active. AID 588497; in the data active = inhibition above about 35%, passing the limit was not always enough; inconclusive = no clear call, values can overlap the other calls; note: plate controls were buffer without enzyme for full effect and enzyme alone for no effect
MazF activator – MazEF (E. coli) toxin RNase activation. 350,000 tested, 0.32% active. AID 504720. activation, % at 20 µM. FAM/BHQ RNA-DNA oligo cleavage fluorescence, 5 h. P0AE70; in the data active = activation above about 50%
Anthrax LF inh2 – inhibitors of Bacillus anthracis lethal factor protease; P15917; inhibition, % at 10 µM; 360,000 tested, 0.12% active; AID 588501; multiplex microsphere protease cleavage assay, LF; note: plate controls were buffer without enzyme for full effect and enzyme alone for no effect
Target sequence (P15917 whole entry, looked up): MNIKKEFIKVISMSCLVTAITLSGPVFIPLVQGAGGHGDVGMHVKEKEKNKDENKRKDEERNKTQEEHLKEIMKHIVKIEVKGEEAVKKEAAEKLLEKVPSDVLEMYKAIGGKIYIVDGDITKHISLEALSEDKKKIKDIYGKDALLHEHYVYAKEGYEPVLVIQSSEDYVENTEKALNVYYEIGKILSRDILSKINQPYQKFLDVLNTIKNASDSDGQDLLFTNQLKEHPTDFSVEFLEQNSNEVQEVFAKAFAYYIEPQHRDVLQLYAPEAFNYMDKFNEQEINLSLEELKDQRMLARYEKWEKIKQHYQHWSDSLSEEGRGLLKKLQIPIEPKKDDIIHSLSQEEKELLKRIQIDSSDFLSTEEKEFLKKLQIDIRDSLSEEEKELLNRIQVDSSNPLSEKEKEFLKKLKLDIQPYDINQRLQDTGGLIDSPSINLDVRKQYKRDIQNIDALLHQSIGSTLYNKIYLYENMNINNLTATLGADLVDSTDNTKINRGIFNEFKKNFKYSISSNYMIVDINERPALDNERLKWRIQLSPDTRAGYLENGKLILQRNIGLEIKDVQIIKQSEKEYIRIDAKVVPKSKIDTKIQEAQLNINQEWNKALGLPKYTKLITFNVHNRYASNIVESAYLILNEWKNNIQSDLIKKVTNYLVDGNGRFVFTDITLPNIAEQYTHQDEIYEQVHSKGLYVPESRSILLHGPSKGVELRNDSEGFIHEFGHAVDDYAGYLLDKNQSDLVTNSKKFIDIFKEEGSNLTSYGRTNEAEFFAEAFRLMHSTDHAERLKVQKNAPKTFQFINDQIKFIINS
BoNT A protease – blocks Botulinum neurotoxin A light chain protease; multiplex microsphere protease substrate cleavage, flow cytometry; inhibition, % at 10 µM; 360,000 tested, 0.17% active; AID 588499; note: plate controls were buffer without enzyme for full effect and enzyme alone for no effect
Autofluor counter – counter-screen for toxin protease inhibitors: compound fluorescence. compound autofluorescence counterscreen, microsphere flow cytometry; stronger effect = higher value. fluorescence intensity (concentration not given with the values). 360,000 tested, 3.1% active; in the data active = fluorescence intensity above about 16000; inconclusive = no clear call, values can overlap the other calls
PriA SSB inh – blocks PriA binding to SSB C-terminal tail | AlphaScreen SSBct-PriA binding, biotinylated peptide | inhibition, % at 33 µM | 430,000 tested, 0.6% active; in the data active = inhibition mostly above about 37%, no sharp cut-off; inactive = mostly below about 20%;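 note: plate controls were negative control peptide for no effect and reference peptide for full effect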
Active calls of the source: *. Shown are actives, neighbours in structure and some others; about 3.3% of the full set was active somewhere. Cut-off read from the data, not from the text of the source, unless noted: active = inhibition above about 30%; inconclusive = no clear call, values can overlap the other calls; inactive = below that.

`CCn1ccnc1N1CCN(C(=O)c2ccccc2S(=O)(=O)C(F)F)CC1` gave PriA SSB inh -2.
Screening O=S(=O)(NCC1CCN(c2ccncc2)CC1)c1ccccc1Br returned PriA SSB inh -8.
Screening COc1ccccc1NC(=O)CSc1nnc(-c2ccco2)n1Cc1ccco1 returned BoNT F protease -1, MazF activator 2, Anthrax LF inh2 0, BoNT A protease 0, Autofluor counter 19643* and PriA SSB inh -3.
`Cc1cccc(NC(=O)CSc2nnc(-c3ccccc3C)o2)c1` gave BoNT F protease 1, MazF activator 18, Anthrax LF inh2 -4, BoNT A protease 2, Autofluor counter 18972* and PriA SSB inh -3.
`c1ccc(-c2sc3ccccc3c2-c2ccc(OCCN3CCOCC3)cc2)cc1` gave BoNT F protease -7, MazF activator 1, Anthrax LF inh2 -5, BoNT A protease 0, Autofluor counter 4157 and PriA SSB inh 11.
Screening O=C(CCn1nnc2ccccc21)Nc1nnc(-c2ccccc2F)s1 returned BoNT F protease 4, MazF activator 11, Anthrax LF inh2 2, BoNT A protease 2, Autofluor counter 22751* and PriA SSB inh -21.
C=CCNc1nc(-c2ccc(OC)cc2OC)cs1 was read as BoNT F protease 1, MazF activator -6, Anthrax LF inh2 -3, BoNT A protease inconclusive, Autofluor counter 21095* and PriA SSB inh 23.
For CCN(CC)S(=O)(=O)c1cccc(NC(=O)C2SC(=Nc3ccc(C)cc3C)C(C(=O)NCC3CCCO3)=C2N)c1 (centres undefined) the results were BoNT F protease -5, MazF activator -8, Anthrax LF inh2 -1, BoNT A protease 0, Autofluor counter 23589* and PriA SSB inh 6.
For O=C(/C=C/c1ccc(-c2ccccc2)o1)c1ccccc1 the results were BoNT F protease 14, MazF activator -22, Anthrax LF inh2 31*, BoNT A protease 63*, Autofluor counter 2583 and PriA SSB inh -17.
For Cc1nc(N2CCN(c3ccccc3)CC2)nc2c1C(=O)CCC2 the results were BoNT F protease 0, MazF activator -3, Anthrax LF inh2 -3, BoNT A protease 1, Autofluor counter 22851* and PriA SSB inh -17.
Screening c1ccc(-c2noc(CSc3nnnn3C3CCCCC3)n2)cc1 returned BoNT F protease -3, MazF activator -11, Anthrax LF inh2 -2, BoNT A protease -1, Autofluor counter 20752* and PriA SSB inh -26.
`Cc1ccc2nc(NC(=O)Cc3cccs3)sc2c1` gave BoNT F protease -6, MazF activator 4, Anthrax LF inh2 0, BoNT A protease -4, Autofluor counter 21273* and PriA SSB inh -16.
`CCOC(=O)c1sc2nc(CC(=O)OC)nc(NCCN(CC)CC)c2c1C` gave BoNT F protease 2, MazF activator 5, Anthrax LF inh2 -3, BoNT A protease 3, Autofluor counter 18785* and PriA SSB inh -3.
O=c1ccc(-c2cccs2)nn1CCNS(=O)(=O)c1ccccc1C(F)(F)F was read as PriA SSB inh -1.
Screening CCOc1nn(CC)cc1C(=O)Nc1ccc2c(c1)OCCO2 returned PriA SSB inh -10.
Screening O=C(Cc1ccc(-n2c(=S)[nH]c3ccccc3c2=O)cc1)N1CCC(N2CCCCC2)CC1 returned BoNT F protease -3, MazF activator 16, Anthrax LF inh2 1, BoNT A protease -2, Autofluor counter 23979* and PriA SSB inh 7.
O=C(Nc1nc2ccccc2s1)c1ccc(N2CCCCC2)c([N+](=O)[O-])c1 was read as BoNT F protease -2, MazF activator 13, Anthrax LF inh2 -2, BoNT A protease 0, Autofluor counter 2022 and PriA SSB inh 39*.
Screening COc1ccc(-c2oc(NC(=O)CSc3ncn[nH]3)c(C#N)c2-c2ccc(OC)cc2)cc1 returned BoNT F protease -4, MazF activator -7, Anthrax LF inh2 -8, BoNT A protease -2, Autofluor counter 22915* and PriA SSB inh 34.
`Cc1nn(-c2cc(N3CCNCC3)ccc2[N+](=O)[O-])c(=O)c2ccccc12` gave BoNT F protease -2, MazF activator 12, Anthrax LF inh2 -2, BoNT A protease 0, Autofluor counter 3082 and PriA SSB inh -13.
CCC(C)(C)n1nnnc1C(c1cc2cc(OC)ccc2[nH]c1=O)N1CCc2ccccc21 (centres undefined) was read as BoNT F protease 0, MazF activator -3, Anthrax LF inh2 1, BoNT A protease 2, Autofluor counter 16186* and PriA SSB inh -5.
Screening O=C1CCCN1C1CCN(S(=O)(=O)Cc2ccccc2)CC1 returned PriA SSB inh -3.
Screening COc1ccc(CCNc2nc(-c3ccccn3)cs2)cc1OC returned BoNT F protease -5, MazF activator 2, Anthrax LF inh2 -1, BoNT A protease -2, Autofluor counter 4081 and PriA SSB inh 39*.
`c1ccc(Cn2c(-c3nnco3)cc3ccccc32)cc1` gave PriA SSB inh -7.
For COc1ccccc1OCC(=O)Nc1ccc(CC(=O)NCc2cccs2)cc1 the results were PriA SSB inh -30.
`Cc1[nH]c2ccccc2c1C(=O)COC(=O)c1ccc([N+](=O)[O-])s1` gave BoNT F protease 4, MazF activator 5, Anthrax LF inh2 -2, BoNT A protease 0, Autofluor counter 4540 and PriA SSB inh 45*.
O=c1c2ccccc2nc(-c2ccccc2)n1-c1ccccc1 was read as BoNT F protease inconclusive, MazF activator 11, Anthrax LF inh2 -10, BoNT A protease -7, Autofluor counter 4089 and PriA SSB inh -13.
`COC(=O)Cc1c(C)nc2nc(NCc3ccc(Cl)cc3)[nH]n2c1=O` gave BoNT F protease -4, MazF activator -4, Anthrax LF inh2 1, BoNT A protease 0, Autofluor counter 9208 and PriA SSB inh -5.
Screening COc1ccc(N2CCN(C(=O)c3csc(Nc4ccccc4)n3)CC2)cc1 returned PriA SSB inh 38.
`O=S(=O)(Cc1cccc(C(F)(F)F)c1)NCC1CCCN1c1ccccc1` (centres undefined) gave PriA SSB inh 24.
Cc1cccc(N2CCN(Cc3ccc4c(c3)OCO4)CC2)c1C was read as BoNT F protease -21, MazF activator -3, Anthrax LF inh2 1, BoNT A protease -2, Autofluor counter 3995 and PriA SSB inh -6.
Screening CCCCC(=O)NN=C(C)c1cccc(NC(=O)C2CC2)c1 returned PriA SSB inh -7.
